Experimental data as given in PubChem BioAssay AID588342 (National Center for Advancing Translational Sciences (NCATS), 2011).
The whole screen tested about 360,000 compounds, of which about 25,000 (6.9%) were called active. A call without a number means that no potency is given here. About 9% were inconclusive and are not listed. The full list was thinned out, with actives kept by preference. Values without a mark were called inactive. Calls follow the shape of the dose curve; as a rule, active = well fitted inhibition curve with a large enough effect; inconclusive = small, poorly fitted or top-dose-only effect; inactive = flat fitted curve, though single readings scatter.

Target: Luciferin 4-monooxygenase (Photinus pyralis) (UniProt P08659)
Test: qHTS profiling assay for firefly luciferase inhibitor/activator using purifed enzyme and Km concentrations of substrates (counterscreen for miR-21 project); also: nearly all actives have a fitted effect of over 55% in size
Details: purified FLuc, luminescence inhibition; series mostly up to 57.5 µM
Text: MLPCN Grant: 1 R21 NS059478-01 (miR-21 grant) Assay Provider: NCGC NCGC Assay Overview: Firefly (Photinus pyralis) luciferase is one of the most commonly used transcriptional reporters for a number of reasons. It is considered one of the more dynamically responsive reporters -that is, responsive to changes in reporter transcription - as it requires no post-translational modifications and is enzymatically active directly after protein synthesis (Wood, 1998). Additionally, the half-life of the luciferase protein is short relative to other reporter-gene products (Wood, 1995). Whereas reporters with long half-lives potentially allow for increased signal due to accumulation of reporter-gene product, once accumulated in the cell, dynamic changes in reporter-gene expression may be difficult to detect(Fan and Wood, 2007; Almond et al., 2004). It has been shown that wild-type P. pyralis luciferase has a half-life of approximately […] hours in mammalian cells (Thompson et al., 1991). Firefly luciferase reporter-gene assays are also generally considered one of the most sensitive assay types (Wood, 1995; Wood, 1998). Although light produced in a bioluminescence reaction is of lower intensity than that produced during fluorescence emission, this is offset by little to no background light inherent to luminescent assays. Thus the luciferase reporter can be expressed at much lower levels than fluorescent proteins while still providing robust signal. # However, it was initially observed, in 1991, by Thompson et al., that compounds that resemble the substrates of firefly luciferase (FLuc) can act as competitive inhibitors of the enzyme, and that these compounds, upon interaction with luciferase in the cell, can actually stabilize the protein and increase its half-life. Accumulated intracellular FLuc protein can be measured as an increase in luminescence signal, upon addition of detection reagents (which contain high concentrations of FLuc substrates) commonly used in high-throughput screening. In cell-based reporter gene assays that use FLuc as the reporter gene to quantitate the potential influence of a given compound against the target biology, this apparent increase in luminescence can mistakenly be interpreted as identification of a compound that is active against the target of interest. This is the case for the miR-21 FLuc reporter gene assay used to identify inhibitors of the miR-21 pathway (PubChem AID 2289) - compounds of interest will inhibit miR-21 biogenesis/expression or activity, and are identified by causing an increase in luminescence, due to increased FLuc translation. However, FLuc inhibitory compounds that stabilize the FLuc protein will give an identical read-out, making it difficult to distinguish compounds that are active against the target from those active against FLuc. Previous profiling work to determine the prevalence of compounds that affect FLuc enzymatic activity (PubChem AID 411) identified that ~3% of the MLSMR library (then at ~72K) inhibited FLuc. […] Since the MLSMR had grown to ~350K compounds, and since it was expected that a significant percentage of compounds found active in the miR-21 FLuc assay would be FLuc inhibitors, the library was screened for activity against FLuc using a biochemical assay of purified FLuc and KM concentrations of FLuc substrates (D-luciferin and ATP).
NCGC Assay Protocol Summary: Reagents: 50mM Tris acetate, pH 7.5; 10mM Mg acetate; 10uM D-luciferin (Sigma #L9504); 10uM ATP; 0.01% Tween-20; 0.05% BSA; 10nM P. pyralis luciferase (Sigma #L9506) Control compounds used were two known firefly luciferase inhibitors (compounds (2) and (5) in Auld et al., 2010), and DMSO. […]

Chain of Luciferin 4-monooxygenase (Photinus pyralis) (P08659 whole entry, looked up): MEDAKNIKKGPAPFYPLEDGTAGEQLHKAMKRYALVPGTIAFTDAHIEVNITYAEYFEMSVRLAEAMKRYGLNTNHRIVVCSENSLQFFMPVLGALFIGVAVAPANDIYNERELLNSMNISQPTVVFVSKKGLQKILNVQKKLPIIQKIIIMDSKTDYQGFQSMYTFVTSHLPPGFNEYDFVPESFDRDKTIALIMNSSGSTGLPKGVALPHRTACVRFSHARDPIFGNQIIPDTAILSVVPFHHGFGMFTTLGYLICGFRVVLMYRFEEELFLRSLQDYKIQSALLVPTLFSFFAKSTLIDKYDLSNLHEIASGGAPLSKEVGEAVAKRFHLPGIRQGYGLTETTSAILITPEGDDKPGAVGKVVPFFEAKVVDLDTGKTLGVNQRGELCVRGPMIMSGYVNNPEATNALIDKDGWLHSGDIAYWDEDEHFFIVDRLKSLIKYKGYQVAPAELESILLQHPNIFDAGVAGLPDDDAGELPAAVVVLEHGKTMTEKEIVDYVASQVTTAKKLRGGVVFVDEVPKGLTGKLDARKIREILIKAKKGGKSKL

Structure (SMILES) | Potency | activity change, negative = inhibition
Cc1cc(C)cc(NC(=S)NC2CC3CCCC(C2)N3Cc2cccs2)c1 (stereo not given) | inactive | –
CCc1cccc2c(C#N)cn(CC(=O)N3CCOCC3)c12 | inactive | –
CCC(=NCCc1ccccc1)c1c(O)n(C2CCCCC2)c(=O)[nH]c1=O | inactive | –
COc1cccc(-c2nc3ccc(N4CCN(C)CC4)cc3[nH]2)c1 | 0.269 µM (active) | –
Cc1cc(/C=C2/C(=O)NC(=O)N(Cc3ccco3)C2=O)c(C)n1-c1ccc(C(=O)O)cc1 | inactive | –
Fc1ccc(C2N3CCCN23)cc1 (stereo not given) | inactive | –
C=CCN1C(=O)NC(=O)/C(=C/c2ccc(OCC(=O)Nc3ccc(C)cc3)cc2)C1=O | 21.3 µM (active) | –
COc1ccc(C(=O)C2CN(C)CC2C(=O)c2ccc(OC)cc2)cc1 (stereo not given) | inactive | –
O=C(Nc1cccc(OC(=O)N2CCCCC2)c1)N1CCOCC1 | inactive | –
CC(C)Oc1ccc(NC(=O)c2cc3ccccc3o2)cc1 | 1.51 µM (active) | –
O=C(O)CCn1cc(C=C2C(=O)NC(=S)NC2=O)c(-c2cccc(Br)c2)n1 | 21.3 µM (active) | –
Cc1ccc(NN=C2C(=O)OC(C)(C)OC2=O)c(C)c1 | 9.53 µM (active) | –
O=C1NC(=O)N(Cc2ccco2)C(=O)/C1=C\c1ccc(-c2ccc(F)cc2)o1 | 10.7 µM (active) | –
CCCCCn1c(=O)c(C(=O)NCc2ccccc2)c(O)c2ccccc21 | inactive | –
Cn1c(O)c(C=Nc2ccc3c(c2)CCC3)c(=O)n(C)c1=O | 3.38 µM (active) | –
CC(=O)Oc1ccccc1C(=O)Nc1ncc([N+](=O)[O-])s1 | 6.75 µM (active) | –
O=[N+]([O-])c1ccc(C2C3C(c4ccccc4)=NC4(CCCCC4)N32)cc1 (stereo not given) | inactive | –
CCN1C(=O)C(=Cc2c(C)n(CC(=O)NCC3CCCO3)c3ccccc23)C(=O)N(CC)C1=S (stereo not given) | inactive | –
N#Cc1ccc(Cn2cc(C(=O)c3ccco3)c3ccccc32)cc1 | 19 µM (active) | –
Cc1ccc(-c2nc3ccccc3c(=O)n2-c2ccc(Br)cn2)cc1 | inactive | –
COC(=O)C1=C(c2cccc(OCc3ccccc3)c2)C[C@@H]2CC[C@H]1N2C(=O)NCc1ccc(Br)cc1 | inactive | –
COc1ccc(C(=O)CC2C(=O)N(C)C(=O)N(C)C2=O)cc1 | inactive | –
COC(=O)C1=C(c2c(C)noc2C)C[C@@H]2CC[C@H]1N2C(=O)NCc1ccc2c(c1)OCO2 | inactive | –
CCCCCn1c(=O)c(C(=O)NCc2ccccn2)c(O)c2ccccc21 | inactive | –
Cc1cccc(N2C(=O)NC(=O)/C(=C\c3cnn(-c4ccccc4)c3)C2=O)c1 | 15.1 µM (active) | –

Structure (SMILES) | Potency | activity change, negative = inhibition
O=C1NC(=O)N(c2ccccc2)C(=O)/C1=C/c1ccc([N+](=O)[O-])s1 | 26.9 µM (active) | –
Cc1nc2ccccn2c1P(=S)(N1CCCCC1)N1CCCCC1 | inactive | –
CN(C)CC1CCCCC1=O (stereo not given) | inactive | –
COC(=O)C1=C(c2ccc(F)cc2F)C[C@@H]2CC[C@H]1N2C(=O)NC1CC1 | inactive | –
Cc1ccnc(-n2c(C)cc(/C=C3\C(=O)NC(=S)N(C)C3=O)c2C)c1 | 7.57 µM (active) | –
O=C(OCC(=O)c1cccs1)C1=COCCO1 | 23.9 µM (active) | –
COC(=O)C1=C(c2ccc(C(C)=O)cc2)C[C@@H]2CC[C@H]1N2C(=O)NCCNC(C)=O | inactive | –
COc1cccc(N2C(=O)NC(=O)/C(=C\c3cn(C)c4ccccc34)C2=O)c1 | inactive | –
CSC1=NP(=S)(SC)N(C)c2nc3n(c21)CCC3 (stereo not given) | inactive | –
COc1ccc(Br)cc1CNCCc1cccc(Cl)c1 | inactive | –
C=CCN(CC=C)C(=O)Nc1ccc(OCC)cc1 | inactive | –
COC(=O)C1=C(c2ccc(F)cc2OCc2ccccc2)C[C@@H]2CC[C@H]1N2C(=O)NCc1ccc(C(C)(C)C)cc1 | inactive | –
CC(C)CN1CCN(Cc2ccccc2C(F)(F)F)CC1CCO (stereo not given) | inactive | –
CN(C)C(=O)Oc1ccc(OCc2cccc[n+]2C)cc1 | inactive | –
C[C@]12CC[C@H](O)C[C@H]1CC[C@@H]1C2CC[C@]2(C)[C@@H](C3=CC(=O)OC3)[C@@H](O)C[C@]12O (stereo not given in full) | inactive | –
O=[N+]([O-])c1cnc2ccc3ccccc3c2c1 | inactive | –
COc1cc(-n2c(=S)[nH]c3ccc(C)cc3c2=O)c(Cl)cc1Cl | inactive | –
O=c1c2ccccc2nc(/C=C/c2ccco2)n1-c1ccccc1O | inactive | –
CC/C(=N\NC(=O)c1ccccc1O)c1c(O)n(Cc2ccccc2)c(=O)[nH]c1=O | 9.53 µM (active) | –
O=C1NC(=O)N(CCc2ccc(F)cc2)C(=O)/C1=C/C=C/c1ccccc1 | inactive | –
COC(=O)C1=C(c2ccc(F)cc2OCc2ccccc2)C[C@@H]2CC[C@H]1N2C(=O)NCc1ccc2[nH]ccc2c1 | inactive | –
COC(=O)C1=C(c2ccc3ccccc3c2)C[C@@H]2CC[C@H]1N2C(=O)NCCO | inactive | –
CC(=O)Cc1ccc(OC(C)C)cc1 | inactive | –
COc1ccc(NC(=O)Nc2cccc3cccnc23)cc1 | 1.9 µM (active) | –
Cc1nc2ccc(N3CCN(C)CC3)cc2nc1C | 19 µM (active) | –

Structure (SMILES) | Potency | activity change, negative = inhibition
Cc1cccc(Cn2cccc(C(=O)Nc3ccc4c(c3)OCCO4)c2=O)c1 | 15.1 µM (active) | –
C[C@@]1([C@@H](NP(=O)(c2ccccc2)c2ccccc2)c2ccccc2)C[C@H]1CCO | inactive | –
COC(=O)C1=C(c2ccc(F)cc2OCc2ccccc2)C[C@@H]2CC[C@H]1N2C(=O)NCc1ccc(OC)c(OC)c1 | inactive | –
CCOC(=O)c1c(-c2ccccc2)oc2ccc(OC(=O)N(C)C)cc12 | – | 1.44% [at 2.3 µM]
CN1CCN(C(=O)COc2ccc(C(C)(C)C)cc2Br)CC1 | inactive | –
c1cc2c(cc1CCNC1CCCCCC1)OCO2 | inactive | –
CC(C)c1ccc(OCC(=O)N2CCCN(C)CC2)cc1 | inactive | –
CC1=C(C(=O)Nc2ccccc2)S(=O)(=O)CCO1 | inactive | –
CCN(CC)C(=O)c1ccc(NC(=O)c2sccc2-c2ccccc2)cc1 | inactive | –
Cn1c(O)c(C=NCCCC(=O)O)c(=O)n(C)c1=O | inactive | –
COCCNC(=O)CN1C2CCC1CC(O)(c1cccnc1)C2 (stereo not given) | inactive | –
CC(=O)Nc1ccc(C(=O)C(Cc2ccccc2)N(C)C)cc1 (stereo not given) | inactive | –
CC(C)c1c(CN(C)C(C)Cc2ccccc2)n(C)n(-c2ccccc2)c1=O (stereo not given) | inactive | –
COC(=O)C1=C(c2ccccc2OCc2ccccc2)C[C@@H]2CC[C@H]1N2C(=O)NCc1ccc(OC)cc1 | inactive | –
Cc1nnc(NC(=O)c2cccn(Cc3cccc(F)c3)c2=O)s1 | inactive | –
CN(C)C(=O)Oc1ccc2c(c1)O/C(=C\c1ccccc1)C2=O | 9.53 µM (active) | –
COC(=O)C1=C(c2ccc(Cl)c(C(F)(F)F)c2)C[C@@H]2CC[C@H]1N2C(=O)NC1CC1 | inactive | –
CCC1(C)CC(CCNCc2ccc(N(C)C)cc2)(c2ccc(F)cc2)CCO1 (stereo not given) | inactive | –
CCC12CCN(CCc3ccccc3)CC1Oc1c(O)cccc12 (stereo not given) | inactive | –
COC(=O)C1=C(c2ccc(Cl)c(C(F)(F)F)c2)C[C@@H]2CC[C@H]1N2C(=O)NC(C)C | inactive | –
CCN(CC)P(=O)(Oc1cccc(C)c1)N(CC)CC | inactive | –
COC(=O)C1=C(c2ccc(-c3ccccc3)c(F)c2)C[C@@H]2CC[C@H]1N2C(=O)NCc1ccc(F)cc1 | inactive | –
CCC(=NCc1ccco1)c1c(O)n(Cc2ccccc2)c(=O)[nH]c1=O | inactive | –
Cc1ccc(C(C)C)c(OCC(=O)N2CCN(CC(=O)N3CCOCC3)CC2)c1 | inactive | –
CC(C)(C)c1ccc(OC(=O)N2CCCCC2)cc1 | 10.7 µM (active) | –

Structure (SMILES) | Potency | activity change, negative = inhibition
CN1CCN(c2cc(N3CCNCC3)ccc2[N+](=O)[O-])CC1 | inactive | –
CC1(C)Cc2c(C#N)c(N3CCNCC3)nc(-c3ccco3)c2CS1 | inactive | –
Cc1cc(C=C2C(=O)NC(=O)NC2=O)c(C)n1-c1ccncc1 | inactive | –
CN1CCC(OC(=O)c2cccc(F)c2)CC1 | inactive | –
O=C(CCC(=O)N1C[C@H]2C[C@@H](C1)c1cccc(=O)n1C2)NCc1ccccc1C(F)(F)F | inactive | –
COC(=O)C1=C(c2cccc(OCc3ccccc3)c2)C[C@@H]2CC[C@H]1N2C(=O)NNCc1ccccc1 | inactive | –
O=C1C2(Cl)C3(Cl)C4(Cl)C(Cl)(Cl)C5(Cl)C3(Cl)C1(Cl)C5(Cl)C24Cl (stereo not given) | inactive | –
c1csc(-c2nnc(COc3ccc4c(c3)OCO4)o2)c1 | 19 µM (active) | –
Cc1ccccc1NC(=O)COC(=O)c1cc(C)n(C2CC2)c1C | inactive | –
COC(=O)C1=C(c2ccc(F)cc2OCc2ccccc2)C[C@@H]2CC[C@H]1N2C(=O)NCc1ccc(Cl)cc1 | inactive | –
Cc1ccc(NC(=O)N(Cc2ccc3c(c2)OCO3)C2CCN(Cc3ccccc3)CC2)cc1F | inactive | –
Cc1nn(-c2ccccc2)c(C)c1NC(=O)COC(=O)Cc1ccccc1 | inactive | –
Cn1cc(C(=O)OCC(=O)N2CCCC2)c2ccccc21 | inactive | –
c1ccc2sc(C3CCCNC3)nc2c1 (stereo not given) | inactive | –
Cc1ccccc1N1C(=O)NC(=O)/C(=C\c2cc(C)n(C)c2C)C1=O | inactive | –
Cn1c(O)c(C=NCCN2CCNCC2)c(=O)n(C)c1=O | inactive | –
NC(=O)Cn1cc(C(=O)c2ccccc2F)c2ccccc21 | inactive | –
O=C1NC(=O)N(c2ccc(F)cc2)C(=O)/C1=C/c1ccc2c(c1)CCCN2Cc1ccccc1 | inactive | –
O=C1NC(=O)C(C/C=C/c2ccccc2)C(=O)N1 | inactive | –
O=C(O)c1ccccc1NC(=O)C1C2CCC(O2)C1C(=O)O (stereo not given) | inactive | –
O=C(O)COc1ccccc1/C=C1\C(=O)NC(=O)N(CCC2=CCCCC2)C1=O | inactive | –
Cc1ccc(Cn2nnnc2CN2CCC(n3nnc4ccccc43)CC2)cc1 | inactive | –
Cc1ccc(-n2c(/C=C/c3cccc(C(F)(F)F)c3)nc3ccccc3c2=O)cc1 | inactive | –
CCOC(=O)C1=C(C)OC(N)=C(C(=O)OC)C12C(=O)Nc1ccc(Br)cc12 (stereo not given) | inactive | –
Cc1cc(C(=O)OCC(=O)Nc2c(F)cccc2F)c(C)n1C1CC1 | inactive | –
